Screen size: about 230,000 compounds; about 1,500 (0.65%) were called active. Not shown: some 3% with an inconclusive outcome. The sample holds actives, similar compounds and a random draw of the others, so the mix is not that of the screen. A number with no mark means an inactive call. Calls come from the whole dose curve; as a rule, active = well fitted inhibition curve with a large enough effect; inconclusive = small, poorly fitted or top-dose-only effect; inactive = no such curve, though single readings can be large or run the other way.

The results in this text go back to PubChem BioAssay AID485360 (National Center for Advancing Translational Sciences (NCATS), 2010).
% is set by controls: 0 for no effect and ±100 for the full control effect; potency is the fitted concentration of half-maximal effect.

Chain of Lethal(3)malignant brain tumor-like protein 1 (Homo sapiens) (Q9Y468 whole entry, looked up): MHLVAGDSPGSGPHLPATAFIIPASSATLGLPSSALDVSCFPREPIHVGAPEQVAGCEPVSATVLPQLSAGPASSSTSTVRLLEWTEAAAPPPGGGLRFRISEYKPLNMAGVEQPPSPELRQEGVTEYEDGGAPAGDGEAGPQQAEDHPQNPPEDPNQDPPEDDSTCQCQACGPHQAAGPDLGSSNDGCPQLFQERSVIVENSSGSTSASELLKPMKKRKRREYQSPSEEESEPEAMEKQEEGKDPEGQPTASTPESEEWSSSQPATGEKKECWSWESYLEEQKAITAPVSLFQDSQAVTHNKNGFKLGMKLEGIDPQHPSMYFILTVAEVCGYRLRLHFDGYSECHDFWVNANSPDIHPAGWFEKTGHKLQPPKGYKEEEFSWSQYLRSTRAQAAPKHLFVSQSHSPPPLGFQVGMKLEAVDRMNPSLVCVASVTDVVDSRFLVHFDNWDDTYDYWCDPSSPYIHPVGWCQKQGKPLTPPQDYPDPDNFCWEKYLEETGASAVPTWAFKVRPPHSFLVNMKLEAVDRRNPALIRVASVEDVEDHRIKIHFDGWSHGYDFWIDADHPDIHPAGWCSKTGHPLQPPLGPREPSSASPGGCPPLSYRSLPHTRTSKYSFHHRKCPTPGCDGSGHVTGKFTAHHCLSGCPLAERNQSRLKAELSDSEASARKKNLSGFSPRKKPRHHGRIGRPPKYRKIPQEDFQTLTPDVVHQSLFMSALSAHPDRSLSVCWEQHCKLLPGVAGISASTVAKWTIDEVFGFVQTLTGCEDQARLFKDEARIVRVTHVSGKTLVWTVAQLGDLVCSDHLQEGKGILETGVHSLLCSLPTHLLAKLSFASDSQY

The assay has as its target Lethal(3)malignant brain tumor-like protein 1 (Homo sapiens) (UniProt Q9Y468). Nature of the assay: qHTS Assay for the Inhibitors of L3MBTL1. Note: nearly all actives have a fitted effect of over 60% in size. To be noted: AlphaScreen L3MBTL1–H3K9me1 peptide binding; series mostly up to 57.1 µM; activity, negative = inhibition: at the top concentration. Put shortly:
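L3MBTL1 50 nM + b-AHA-H3(1-15)K9me1 75 nM, 30 min RT; compound added, 30 min RT; streptavidin donor/Ni-chelate acceptor beads 10 ug/mL each final, 30 min RT dark; AlphaScreen read.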
A general note: qHTS replaces the single test concentration by a dilution series.
Turning to `CN(CC(=O)NC1CCN(Cc2ccccc2)CC1)S(=O)(=O)c1ccc(Cl)s1`, the “activity, negative = inhibition” value is -0.592%.

For the compound `Cc1ccc(-c2nnc(-c3ccc(NC(=O)c4cccs4)cc3)o2)cc1`, the “activity, negative = inhibition” value was 1.12%.

Regarding `CCN(CC(=O)Nc1ccccc1C(F)(F)F)C(=O)C1CCN(C(=O)Nc2ccccc2)CC1`, the “activity, negative = inhibition” value is -3.3%.

As to `O=C(N/N=C/C=C/c1ccco1)c1cccs1`, the Potency was 31.6 µM (active).

For the compound `COc1ccc(Cc2nnc(N/N=C/c3ccccc3O)[nH]c2=O)cc1OC`, the Potency is 8.91 µM (active).

As to `COc1cc(CN2CCC(C(N)=O)CC2)ccc1OCc1ccccc1`, the “activity, negative = inhibition” value is 9.88%.

Regarding `CC[C@@]1(C(=O)OC)N[C@H](CN(C)C(C)=O)[C@@H]2C(=O)N(C)C(=O)[C@@H]21`, the “activity, negative = inhibition” value was -2.06%.

For the compound `O=C(COC(=O)c1cccnc1Cl)NC12CC3CC(CC(C3)C1)C2`, the “activity, negative = inhibition” value was 2.98%.

As for `CCc1nnc(NC(=O)/C=C/c2ccc(C)o2)s1`, the “activity, negative = inhibition” value was 5.81%.

`O=C1N/C(=C/c2cccs2)C(=O)N1Cc1ccc(F)cc1`: the “activity, negative = inhibition” value was 7.41%.

`Oc1ccc2ccccc2c1C=Nc1ccccc1`: the “activity, negative = inhibition” value was -9%.

`Cc1ccc(C)n1C(Cc1ccccc1)C(=O)O` (stereo unspecified): the Potency was 5.62 µM (active).

Regarding `O=[N+]([O-])c1ccc(C=Nc2ccc(Cl)cc2Cl)s1`, the Potency was 25.1 µM (active).

For `CCOC(=O)Cc1csc(NC(=O)Nc2ccccc2)n1`, the “activity, negative = inhibition” value is 2.6%.

As to `CN(C)c1ccc(C2N(C)C(=O)c3ccccc3N2C)cc1` (stereo unspecified), the “activity, negative = inhibition” value is -3.44%.

Consider `CCOC(=O)c1cn[nH]c1NC(=S)Nc1ccccc1`, for which the “activity, negative = inhibition” value was 34.9%.

In the case of `COc1ccc(-c2noc(CCC(=O)N3CCN(c4cccc(C)c4)CC3)n2)cc1`, the “activity, negative = inhibition” value is -5.84%.

As to `Cc1ccc2nc(-c3ccccc3)cc(C(=O)O)c2c1`, the “activity, negative = inhibition” value was -3.25%.

On to `COCC(=O)N1CCCC(C(=O)c2ccc(C(F)(F)F)cc2)C1` (stereo unspecified), for which the “activity, negative = inhibition” value is 0.665%.

In the case of `CCCCCC(=O)N1CCN(S(=O)(=O)c2ccc3c(c2)OCCCO3)CC1`, the “activity, negative = inhibition” value was 4.12%.

With `Oc1ccc2ccccc2c1N=Nc1nccs1`, the Potency was 3.98 µM (active).

For the compound `CCOc1cccc(NC(=O)CC#N)c1`, the activity, negative = inhibition is -26.1% [at 11.4 µM].

`COc1ccc(CCNC(=O)COC(=O)c2cnc(Cl)c(Cl)c2)cc1`: the “activity, negative = inhibition” value was -1.86%.

As to `O=C(NNS(=O)(=O)c1ccc(F)cc1)c1ccc([N+](=O)[O-])cc1Cl`, the “activity, negative = inhibition” value was 1.2%.

For the compound `COc1ccccc1C(CNC(=O)c1cccc(NS(=O)(=O)c2ccc(Br)cc2)c1)N(C)C` (stereo unspecified), the “activity, negative = inhibition” value is 5.64%.

Turning to `CCOc1cc(N2CCOCC2)c(OCC)cc1NC(=O)COc1cccc2cccnc12`, the “activity, negative = inhibition” value was -2.29%.
